Results published in PubChem BioAssay (NCI).
This is part of a sample that, as a whole, favours compounds with a hit. Of some 79,000 tested, about 15% had one in any assay. Calls of active or inactive are those of the source. Rule as the data show it: active = growth inhibition above about 70%; inactive = the rest.

Tests used:
[1] = NCI Yeast Anticancer Drug Screen. Data for the rad50 strain (AID 155);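 also: 0% = growth of vehicle-only cultures of the same strain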; settings: S. cerevisiae rad50 strain growth inhibition; at 50.0 µM; active compounds read high
In short: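 Yeast carrying a defined DNA repair defect were exposed to test compounds, and growth was compared with vehicle-treated controls to give percent inhibition.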

[2] = NCI Yeast Anticancer Drug Screen. Data for the mec2-1 strain (AID 157); settings: S. cerevisiae mec2-1 strain, at 50.0 µM, active compounds read high
In short: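 Each compound was tested on mec2-1 yeast, a strain altered in DNA damage repair or cell cycle control. Growth inhibition is reported relative to vehicle.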

[3] = NCI Yeast Anticancer Drug Screen. Data for the sgs1 mgt1 strain (AID 161);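 also: 0% = growth of cultures given vehicle only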; settings: S. cerevisiae sgs1 mgt1 strain, at 50.0 µM, active compounds read high
In short: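 Inhibition of yeast growth, normalised to vehicle-treated controls, is reported for a strain bearing genetic alterations in DNA damage repair.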

[4] = NCI Yeast Anticancer Drug Screen. Data for the cln2 rad14 strain (AID 165);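 also: 0% = growth equal to vehicle treated cultures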; settings: S. cerevisiae cln2 rad14 strain, at 50.0 µM, active compounds read high
In short: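 Test compounds were added to cln2 rad14 yeast cultures; inhibition of growth was then determined by comparison with vehicle treatment.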

[5] = NCI Yeast Anticancer Drug Screen. Data for the bub3 strain (AID 167); settings: S. cerevisiae bub3 mutant strain, at 50.0 µM, active compounds read high
In short: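 Compounds were applied to a genetically altered yeast strain carrying a cell-cycle control defect. Growth inhibition was scored against vehicle-treated controls.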

[6] = NCI Yeast Anticancer Drug Screen. Data for the mlh1 rad18 strain (AID 175); settings: S. cerevisiae mlh1 rad18 strain growth inhibition; at 50.0 µM; active compounds read high
In short: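 Inhibition values reflect reduced growth of mutant yeast versus vehicle-treated controls following compound exposure; the mutations affect DNA damage repair.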

Measured: growth inhibition

CNC(C)Cc1ccccc1OC (configuration not stated)
inactive: [1] -10.8% | [2] -12.4% | [3] -1.2% | [4] 2.65% | [5] -4.55% | [6] 11.4%

Clc1ccc(N=P(c2ccccc2)(c2ccccc2)c2ccccc2)cc1.[Cl][Cd][Cl]
active: [1] 95% | [2] 71% | [3] 81.8% | [4] 75.9%
inactive: [5] 64.2% | [6] 69%

O=S(=O)(O)c1ccc([Se][Se]c2ccc(S(=O)(=O)O)cc2)cc1
inactive: [1] 5.8% | [2] -12.9% | [3] -18.1% | [4] -33.5% | [5] -19.2% | [6] -17.4%

NC(=O)c1cc([N+](=O)[O-])c([N+](=O)[O-])cc1N(CCCl)CCCl
inactive: [1] 14.4% | [2] 8.95% | [3] 27.2% | [4] 0.4% | [5] -3.8% | [6] 13.3%

COC(=O)CN(C)P(=O)(N1CC1)N1CC1
inactive: [1] 13.4% | [2] 7.15% | [3] -4.1% | [4] -10.2% | [5] -2.8% | [6] -10.1%

C/C=C\C(C)=C/C(C)C(=O)CC(O)CC1CC(=O)NC(=O)C1 (configuration not stated)
inactive: [1] 11.6% | [2] -20.4% | [3] -6.9% | [4] 11.8% | [5] 7.85% | [6] 13.3%

Cc1ccc(SCC(CSCCO)OCn2cnc3c2NC(N)=NC32OCCO2)cc1 (configuration not stated)
inactive: [1] 6.15% | [2] 2.3% | [3] -37.2% | [4] -7.4% | [5] -12.3% | [6] -56.9%

C1C[N-]CC[N-]1.C1C[N-]CC[N-]1.[Zn]
active: [1] 98.7% | [2] 99.5% | [3] 99.5% | [4] 98.8% | [5] 99.4% | [6] 99.3%

Cn1c(O)c(N=NC(N)=S)c(=O)n(C)c1=O
inactive: [1] 30.6% | [2] 20.4% | [3] 8.95% | [4] -20.4% | [5] -20.3% | [6] 14.6%

CCC1CN1P1(=O)OCC(C)(N)CO1 (configuration not stated)
inactive: [1] -9.45% | [2] 0.7% | [3] -7.35% | [4] 42.6% | [5] -29.1% | [6] -10.6%

C[C@@H]1C[C@@H]2c3cccc4c3c(cn4CO)C[C@H]2N(C)C1
inactive: [1] 8.55% | [2] -24.6% | [3] 28.6% | [4] 3.4% | [5] 0.55% | [6] 8.15%

CC(C)CCC1C(=O)N(C)C(=O)N(C)C1=O
inactive: [1] -9% | [2] -6.55% | [3] 3.15% | [4] -0.5% | [5] 0.55% | [6] 2.05%

O=C(CCN1CC=C(c2ccccc2)CC1)c1ccc(F)cc1
active: [1] 76.5% | [3] 88.6% | [6] 92.3%
inactive: [2] 51.5% | [4] 67.5% | [5] 64.2%

c1ccc(-c2csc3[nH]c4ccccc4[n+]23)cc1
inactive: [1] 19.4% | [2] 5.6% | [3] 8.35% | [4] 5.7% | [5] 5.25% | [6] 6.35%

CC(CCOc1ccc2ccc(=O)oc2c1)C1=CC(=O)C(C)(C)O1 (configuration not stated)
inactive: [1] -6.1% | [2] -8.3% | [3] 21.1% | [4] 0.05% | [5] -7.25% | [6] -44.1%

Oc1ccccc1C1NCCc2[nH]cnc21 (configuration not stated)
inactive: [1] 39% | [2] 11.3% | [3] 14.4% | [4] 30.8% | [5] 4.15% | [6] 7.9%

CCC[CH2][Sn]1([CH2]CCC)[O]CC2(CCCCC2)C[O]1
active: [1] 99.6% | [2] 99.8% | [3] 99.2% | [4] 99.5% | [5] 99.7% | [6] 99.6%

O=C(NC1CCCCC1)C(Cl)(Cl)Cl
inactive: [1] -3.1% | [2] -18.3% | [3] -1.85% | [4] -52% | [5] -4.75% | [6] -5.2%

CN(C)c1ccccc1
inactive: [1] 0.35% | [2] 42.1% | [3] 5.35% | [4] -7.4% | [5] 3.1% | [6] 2.65%

O=C(Nc1ccccc1)Nc1ccc(N(CCCl)CCCl)cc1
inactive: [1] 21.8% | [2] 18.6% | [3] 10.8% | [4] 13.5% | [5] 13.7% | [6] 31.8%

O=P(N1CCNCC1)(N1CCNCC1)N1CCNCC1
inactive: [1] -20.1% | [2] -11.8% | [3] -1.35% | [4] -42.5% | [5] 5.45% | [6] -20.2%

COc1cc2c(cc1OC)[C@@H]1C(=O)c3ccc4c(c3O[C@@H]1CO2)C[C@H](C(C)C)O4
inactive: [1] -11.2% | [2] -40.2% | [3] -1.45% | [4] -9.25% | [5] -33.6% | [6] 7.2%

O=C(O)c1ccc(CI)cc1
inactive: [1] -9.6% | [2] -11.9% | [3] 6% | [4] 9% | [5] 15.2% | [6] -16.9%

O=S(=O)(F)c1cccc(Cl)c1C[P+](c1ccccc1)(c1ccccc1)c1ccccc1
inactive: [1] 25.5% | [2] 3% | [3] 13.7% | [4] 12.7% | [5] 25.5% | [6] 41.4%

[C-]#[O+].[C-]#[O+].[C-]#[O+].[C-]#[O+].[Cr].c1ccc(P(CCP(CCP(c2ccccc2)c2ccccc2)c2ccccc2)CCP(c2ccccc2)c2ccccc2)cc1 (configuration not stated)
inactive: [1] 20.7% | [2] 23.2% | [3] 29.2% | [4] 16.8% | [5] 21.4% | [6] 31.6%

O.[Cr+3].[NH2-].[NH2-].[NH2-].[NH2-].[NH2-].[O-][Cl+3]([O-])([O-])O
inactive: [1] 16.6% | [2] 6.85% | [3] -0.4% | [4] 9.75% | [5] 3.85% | [6] -18.1%

O=S1(=O)OCCO1
inactive: [1] -3.5% | [2] -9% | [3] -3.8% | [4] -27.4% | [5] -5.55% | [6] 7.9%

S=[As](c1ccc(-c2ccccc2)cc1)(c1ccc(-c2ccccc2)cc1)c1ccc(-c2ccccc2)cc1
inactive: [1] -10.7% | [2] -5.55% | [3] -39.5% | [4] -19.6% | [5] -13.6% | [6] -18.2%

CCOP(=O)(CC#N)OCC
inactive: [1] -6.85% | [2] -11.7% | [3] -7.05% | [4] -6.4% | [5] 2.7% | [6] 0%

CS(=N)(=O)CCC(N)C(=O)O (configuration not stated) (tested in a mixture with another compound)
inactive: [1] 4.7% | [2] 21.2% | [3] -12.8% | [4] -1.95% | [5] 17.8% | [6] 2.1%

CS(=O)(=O)C(Cl)Cl
inactive: [1] -1.5% | [2] -4.75% | [3] 0.75% | [4] -2.45% | [5] 6.3% | [6] 19.8%

ClCCN(CCCN(CCCl)c1ccccc1)c1ccccc1
inactive: [1] 11.8% | [2] 12.7% | [3] 32.5% | [4] -8.25% | [5] -5.1% | [6] -27.9%

O=C1NC2C(=CC(O)C(O)C2O)c2cc3c(cc21)OCO3 (configuration not stated)
inactive: [1] 29.9% | [2] 44.2% | [3] 35.8% | [4] 47.1% | [5] 39.1% | [6] 37.2%

O=C(COc1ccc(Cl)cc1)Nc1ccc(Cl)cc1C(=O)c1ccccc1
inactive: [1] -15.8% | [2] -8.9% | [3] 17.3% | [4] 18.8% | [5] 1.1% | [6] -18.4%

C/C(CCl)=N\NC1=NC(C)(CCl)P(=O)(NNc2ncccn2)S1 (configuration not stated)
inactive: [1] 8.05% | [2] 11.2% | [3] 5.2% | [4] 11% | [5] 8.85% | [6] 7.35%

CCCC(=O)[O-].CCCC(=O)[O-].NCCN.NCCN.[Co+3].[O-][Cl+3]([O-])([O-])[O-]
inactive: [1] -18.5% | [2] 19.1% | [3] -5.1% | [4] 23% | [5] -0.45% | [6] -1.75%

CC(Cl)CNC1c2ccccc2CC1O (configuration not stated)
inactive: [1] -4.4% | [2] -7.8% | [3] -1.45% | [4] -18.6% | [5] -6.4% | [6] 5.45%

Cc1ccc(S(=O)(=O)OCCN2CC2)cc1
inactive: [1] -12% | [2] -12.2% | [3] -13.6% | [4] -23.2% | [5] -17.4% | [6] -12.7%

OC(c1ccc2ccccc2n1)C1CCCCN1 (configuration not stated)
inactive: [1] 14.2% | [2] -6.45% | [3] 7.05% | [4] -8.15% | [5] -1.7% | [6] 11.1%

NCCc1ccccc1
inactive: [1] 0.15% | [2] -20.6% | [3] 1.5% | [4] -17.4% | [5] -18.3% | [6] -9.9%

Oc1ccc(O)c(Br)c1
inactive: [1] 18.8% | [2] 5.9% | [3] 28.1% | [4] -21.3% | [5] -4.85% | [6] 29.4%

CCOP(=O)(NCc1ccccc1)c1ccc(N)cc1 (configuration not stated)
inactive: [1] 6.05% | [2] -6.45% | [3] 7.65% | [4] 1.95% | [5] -0.5% | [6] 7.15%
